Tb PYK inh – blocks Trypanosoma brucei pyruvate kinase; actives 0.12% (n = 410,000); Potency, µM (series often up to 76.8 µM), hits mostly inhibitors; AID 624173; Q57TT1; TbPYK enzyme, Kinase-Glo Plus ATP luminescence, 45 min; also: nearly all actives have a fitted effect of over 50% in size
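Screened from lowest to highest concentration, compounds were pinned into TbPYK/substrate mixtures, and ADP (130 uM final) was added. Plates sat at room temperature for 45 min prior to Kinase-Glo Plus detection by luminescence.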
Shiga inhibitor – Shiga toxin inhibition | Vero cells, Shiga toxin protein synthesis inhibition reporter | inhibition, % at 38.7 µM | actives 9.2% (n = 290,000) | AID 2315; in the data active = inhibition mostly above about 28%, no sharp cut-off; inactive = mostly below about 43%
Cycloheximide cs – counter-screen hit for Shiga toxin inhibitors, cycloheximide. max response, %. cell reporter, cycloheximide protein synthesis inhibition counterscreen. actives 12% (n = 300,000); in the data active = max response mostly above about 13%, no sharp cut-off; inactive = mostly below about 14%; also: read at 38.3 µM for the half of the compounds with a filed dose
FBPA Giardia inh – Giardia lamblia aldolase inhibition | A8B2U2 | purified Giardia FBPA | Potency, µM (series often up to 59.6 µM), hits mostly inhibitors | actives 0.71% (n = 290,000); also: nearly all actives have a fitted effect of over 55% in size
Target sequence (A8B2U2 whole entry, looked up): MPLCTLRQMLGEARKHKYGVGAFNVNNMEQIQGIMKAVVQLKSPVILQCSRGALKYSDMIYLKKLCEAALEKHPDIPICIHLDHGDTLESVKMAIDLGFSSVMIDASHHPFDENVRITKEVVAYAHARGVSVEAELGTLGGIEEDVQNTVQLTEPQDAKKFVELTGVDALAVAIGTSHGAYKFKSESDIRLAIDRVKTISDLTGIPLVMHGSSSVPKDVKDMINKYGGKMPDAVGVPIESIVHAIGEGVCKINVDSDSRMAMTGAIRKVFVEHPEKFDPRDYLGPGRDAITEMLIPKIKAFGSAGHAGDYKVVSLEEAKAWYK
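Giardia FBPA (40 nM reagent) was preincubated 10 min at RT with compound (up to 57.5 uM final), then substrate plus GAPDH/TPI/NAD/arsenate coupling system with diaphorase/resazurin was added; resorufin fluorescence (525/598 nm) was read after 20 min.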
Sm TGR block – inhibitors of Schistosoma mansoni thioredoxin glutathione reductase; Q962Y6; purified TGR, DTNB reduction, TNB absorbance 405 nm; Potency, µM (doses to about 114 µM), usual class: inhibitors; AID 485364; actives 3% (n = 360,000); also: nearly all actives have a fitted effect of over 60% in size
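First, TGR (20 nM dispensed) and NADPH were mixed with compound. Second, a 15 min room-temperature incubation followed. Third, further NADPH and then DTNB were added to start the reaction. Finally, TNB absorbance was monitored kinetically.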
LmPK inhibitor – LmPK (Leishmania mexicana) enzyme inhibition; Q27686; AID 1721; Potency, µM (series often up to 57.5 µM), hits mostly inhibitors; purified LmPK, Kinase-Glo ATP luminescence, 1 h; actives 0.37% (n = 290,000)
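qHTS format; LmPK 0.1 nM; substrates PEP 0.5 mM and ADP 0.1 mM. One-hour room-temperature incubation, then coupled luciferase luminescence; 0.5 nM enzyme wells mark activation.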
Hits are given with their value; - = inactive; ? = inconclusive; . = no result shown. Many of the other results were omitted from the sample, so hits are more common in it than they were. Unless noted, calls follow the shape of the dose curve; as a rule, active = well fitted curve in the direction sought with a large enough effect; inconclusive = small, poorly fitted or top-dose-only effect, or another doubt; inactive = no such curve, though single readings can be large; an effect the other way counts as inactive or inconclusive.

SMILES	Tb PYK inh	Shiga inhibitor	Cycloheximide cs	FBPA Giardia inh	Sm TGR block	LmPK inhibitor
O=[N+]([O-])c1ccc(NN=CC2CCCCCC2)c([N+](=O)[O-])c1	-	.	.	.	.	.
O=C(Cc1ccccc1[N+](=O)[O-])Nc1nccs1	-	-	-	-	-	-
COc1ccc(N(CC(=O)Nc2ccc3c(c2)OCCO3)S(=O)(=O)c2c(C)noc2C)cc1	-	-	10.8	-	-	-
COc1ccc2oc(=O)cc(CN3CCN(c4ccc(F)cc4)CC3)c2c1	-	.	.	.	-	.
CC1(C)CC(=O)c2sc(NC(=O)c3cccs3)nc2C1	-	-	15.7	-	-	?
CCCNC(=O)C1(C)CCCN(C(=O)c2c(F)ccc(C)c2F)C1 (stereo not drawn)	-	.	.	.	.	.
CC(C)Cc1nc(N2CCC(C(N)=O)CC2)c2nnn(Cc3ccccc3)c2n1	-	-	-	-	-	-
O=C(c1ccc(CSc2nc3ccncc3n2Cc2cccc(F)c2)cc1)N1CCCCC1	-	.	.	.	-	.
COc1ccc(N(CC(=O)Nc2cccc3ccccc23)S(C)(=O)=O)cc1	-	-	12	-	-	-
COCCc1ncc(CN2CCCCC2C(=O)Nc2ccc(Oc3ccccc3)nc2)cn1 (stereo not drawn)	-	-	-	.	-	-
CSCCOC(=O)COc1ccc(/C=N/NC(=O)c2nn(C)cc2Cl)cc1	-	59.1	28.1	-	-	-
O=C(/C=C/[C@H]1O[C@@H](n2ccc(=O)[nH]c2=O)[C@H](O)[C@@H]1O)NCc1ccc2c(c1)OCO2	-	.	.	.	.	.
CCN(CC)/C(Sc1ccccc1)=C(/C(Cl)=C(Cl)Cl)[N+](=O)[O-]	-	-	24	-	56µM	-
Cc1c(N=C2C=CC(=O)c3ccccc32)c(=O)n(-c2ccccc2)n1C	?	-	-	18µM	13µM	?
O=C(CSc1nnc(-c2ccccc2)o1)N1CCCc2ccccc21	-	.	.	.	-	.
Cc1c(NC(=O)c2cc(=O)c3cc(Cl)ccc3o2)c(=O)n(-c2ccccc2)n1C	-	.	.	.	-	.
Cc1cc(=S)c2ccccc2[nH]1	-	-	-	-	?	-
COc1ccc(C(=O)N2CCCCC2c2cc(C(=O)NCc3cccnc3)no2)cc1 (stereo not drawn)	-	.	.	.	.	.

Screens deposited in PubChem by National Center for Advancing Translational Sciences (NCATS).
